# MPTP inh – permeability transition pore inhibition. isolated mouse mitochondria, Ca2+ swelling absorbance, 30 min. inhibition, % at 10 µM. 1.4% of 360,000 active;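 active = inhibition of 50% or more, scaled per plate between neutral and stimulator controls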;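 note: 0% = DMSO wells given calcium and 100% = 1 mM EGTA wells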
# HSF1 inh – HSF1 inhibition | 0.77% of 300,000 active | activity change, negative = inhibition, % at 7.5 µM (by protocol) | NIH3T3-HGL HSE-luciferase, MG132-induced, luminescence 8 h; stronger effect = lower value;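 active = more than half of replicate wells show activity change below -50%, luminescence cut by over half; inconclusive = some wells, but at most half, below -50%; inactive = no replicate well below -50%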;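 note: luciferase reports HSF-1 transcriptional activity via heat shock element; 0% = median of DMSO wells and -100% = zero luminescence signal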
# Platelet DG rel – platelet dense granule release activity | human platelet-rich plasma, SFLLRN dense granule ATP release, luminescence | inhibition, %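 (compounds screened at 7.5 µM in platelet-rich plasma)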 | 0.22% of 300,000 active;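 active = mean replicate score, as percent of positive control, at or above 50; inconclusive = mean below 50 but at least one replicate at or above 50; inactive = mean and every replicate below 50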
# HSF1 activator – increases HSF-1 driven luciferase reporter signal. NIH3T3-HGL HSF-1 luciferase reporter, MG132, 8 h; 100% = twice DMSO control signal. activation, % at 9 µM. 1.7% of 300,000 active;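 active = mean replicate activation of at least 50% with a set share of replicates each reaching 50%; inconclusive = only one of those two conditions met; inactive = mean below 50% and too few replicates reaching it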;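 note: 0% = median of the neutral control wells and 100% = twice that signal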
# dFosB activator – activators of mouse delta FosB homodimer | purified delta FosB, TAMRA-CDK5 oligo fluorescence polarization; percent of positive-control signal above neutral wells | activation, % at 25 µM | 0.99% of 340,000 active;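 active = mean activation above about 17%, with every replicate also reaching it, limit read from the data, passing the limit was not always enough; inconclusive = only one of the two conditions met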
# Target sequence (P13346 whole entry, looked up): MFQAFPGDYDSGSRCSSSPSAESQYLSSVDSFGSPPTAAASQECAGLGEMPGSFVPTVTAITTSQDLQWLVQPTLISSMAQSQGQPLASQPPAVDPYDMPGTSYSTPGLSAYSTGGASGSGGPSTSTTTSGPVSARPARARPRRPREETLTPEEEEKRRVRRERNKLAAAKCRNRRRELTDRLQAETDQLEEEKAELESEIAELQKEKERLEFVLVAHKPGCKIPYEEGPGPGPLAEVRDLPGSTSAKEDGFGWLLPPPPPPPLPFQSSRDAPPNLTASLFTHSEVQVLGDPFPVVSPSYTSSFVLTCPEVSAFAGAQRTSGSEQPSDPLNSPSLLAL
# HSP90 refold inh – blocks HSP90-mediated luciferase refolding in reticulocyte lysate. AID 1789. 0.91% of 290,000 active. Rabbit reticulocyte lysate, luciferase refolding luminescence, 3 h. inhibition, % at 5.6 µM;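 active = inhibition above the screen-wide mean plus 3 SD, computed separately per campaign, cut at about 16% in these data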;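 note: 0% = DMSO wells and 100% = 60 µM geldanamycin wells; inhibitors lower the luminescence because luciferase stays unfolded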
# MPTP counter – membrane potential counter-screen of mitochondrial pore inhibitors; 78% of 5,000 active; shares compounds with MPTP inh; AID 624504; inhibition, % at 10 µM; isolated mitochondria, Rhodamine 123 fluorescence; in the data active = inhibition above about 22%;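 note: 0% = DMSO vehicle and 100% = positive control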
# MPTP swell DR – MPTP inhibition, dose response swelling confirmation; shares compounds with MPTP inh; AID 651561; isolated mitochondria swelling, absorbance; 58% of 780 active; IC50, µM; in the data active = IC50 below about 20 µM
# MPTP cs DR – counter-screen for mitochondrial permeability transition pore inhibitors, dose response. shares compounds with MPTP inh. isolated mitochondria counterscreen, fluorescence read-out. IC50, µM. 49% of 780 active; in the data active = IC50 below about 80 µM
# * marks the source's active call; other numbers are inactive results; ? = inconclusive; / = no result given. An excerpt weighted towards active compounds, which were near 4.9% of everything screened.
SMILES,MPTP inh,HSF1 inh,Platelet DG rel,HSF1 activator,dFosB activator,HSP90 refold inh,MPTP counter,others
O=C(Nc1ccccc1)Nc1ccc(S(=O)(=O)N2CCCCC2)cc1,99*,3,0,-5,-3,5,89*,
O=C1c2ccccc2CN1Cc1ccccc1,-2,8,-7,26,-4,6,/,
CC12CCC(C(=O)Nc3nc4ccc(Br)cc4s3)(OC1=O)C2(C)C (stereo unspecified),6,18,2,43,-9,5,/,
CC(C)Cc1nnc(NC(=O)CCC(=O)NCCc2ccc(Cl)cc2)s1,0,-1,1,-7,2,1,/,
CCc1ccc(Nc2n[n+](-c3ccccc3)c(-c3c(Cl)cccc3Cl)s2)cc1,100*,2,0,7,3,7,112*,
C=CCN1C(=O)C(CC(=O)Nc2ccc(OCCC)cc2)N(CCCN2CCN(Cc3ccccc3)CC2)C1=S (stereo unspecified),14,-2,4,10,8,4,/,
COc1ccc(-n2c(CCC(=O)O)ccc2-c2ccc(F)cc2)c(OC)c1,1,-1,-5,4,7,-2,/,
Cc1cc(S(=O)(=O)NCc2ccncc2)c(C)cc1Br,60*,3,5,-7,5,-1,88*,
Cc1nnc(NC(=O)c2nc(S(=O)(=O)Cc3ccccc3)ncc2Cl)s1,0,-35,-19,-39,4,5,/,
CC(NC(=O)CNC(=O)c1ccccc1F)c1ccc(-n2ccnc2)cc1 (stereo unspecified),0,/,/,/,0,/,/,
Cc1nc2c(Br)cc(Br)cc2cc1O,99*,5,-3,11,-8,-1,97*,
CCc1ccc2[nH]c(=O)c(CN(CCCN3CCOCC3)C(=O)Nc3cccc(Cl)c3)cc2c1,-2,24,-6,35,6,1,/,
Cc1ccc2cc(/C=N/NC(=O)c3ccccc3O)c(Cl)nc2c1,61*,-1,7,-10,-5,9,82*,
Cc1cc(C)c(C(=O)COC(=O)c2ccc(NC(=O)CC#N)cc2)cc1C,4,7,-7,-2,-12,3,/,
Cn1ccnc1SCc1cc(=O)[nH]c2ccccc12,87*,/,-10,/,5,1,87*,
Cc1ccc(C(=O)N2[C@@H]3CN(C)C(=O)[C@@]2(Cc2ccccc2)[C@H]2C(=O)N(Cc4ccccc4)C(=O)[C@@H]32)cc1,0,/,/,/,7,/,/,
Cc1nn(C)c(C)c1CN(C)S(=O)(=O)c1ccc2ccccc2c1,110*,/,/,/,1,-3,102*,
COc1ccccc1CNc1nc(NCCOc2ccccc2Cl)c2sccc2n1,50*,/,/,/,/,/,92*,
O=C(Nc1cc(Oc2ccccc2)cc([N+](=O)[O-])c1)C12CC3CC(C1)CC(n1cnc(Cl)n1)(C3)C2,82*,0,6,23,-9,-1,59*,
CCOC(=O)C1=C(O)/C(=C\c2ccc(CNS(=O)(=O)c3ccc(Br)cc3)o2)N=C1C,1,-5,5,-7,-8,4,/,
CCOC(=O)c1c(NC(=O)Cn2c(C)nc3ccccc32)sc2c1CCC2,3,6,1,2,-6,0,/,
c1csc(CNc2nc(NCC3CCCCC3)c3sccc3n2)c1,51*,/,/,/,/,/,91*,
CC(C)(C)NC(=O)C(=O)NNC(=O)c1cccc(F)c1,0,-5,9,2,-4,5,/,
O=S(=O)(c1cccc(NC(=S)N2CCN(c3ccc(F)cc3)CC2)c1)C(F)F,67*,-14,-3,7,-1,4,61*,
CC(C)NC(=O)N(O)C1N(C(C)C)C(=O)N(Cc2ccc3c(c2)OCO3)C1(C)C (stereo unspecified),1,-1,11,-13,-10,3,/,
SMILES,MPTP inh,HSF1 inh,Platelet DG rel,HSF1 activator,dFosB activator,HSP90 refold inh,MPTP counter,others
Cc1cc(OC(C)C(=O)N2CCN(c3ccc(F)cc3)CC2)c2c(C)cc(=O)oc2c1 (stereo unspecified),1,-6,3,0,-11,3,/,
CC1=NN(Cc2ccccc2)C(=O)C1C(c1ccc(Cl)cc1)C(C#N)C#N (stereo unspecified),2,-2,13,14,-4,7,/,
CCOc1ccc(OCC(=O)Nc2cc(Cl)ccc2-n2cncn2)cc1,-1,/,/,/,/,/,/,
Cc1ccc(S(=O)(=O)N2[C@H](c3cccc(Cl)c3)CC(=O)[C@@H]3CN(S(=O)(=O)c4ccccc4C)[C@H](c4ccc(Cl)cc4)C[C@@H]32)cc1,81*,/,/,/,/,/,69*,
COc1ccc(OCc2cccc(C(=O)Nc3ccc(CN4CCCCC4)cc3)c2)cc1,30,-27,7,-37,1,6,/,
O=[N+]([O-])c1ccc(-c2c(O)c3ccccc3c3nc4ccccc4nc23)cc1,74*,0,-6,33,-3,-2,37*,
COc1ccc(CN2C(=NC(=O)COc3ccccc3)SC3CS(=O)(=O)CC32)cc1 (stereo unspecified),-1,2,4,17,12,0,/,
O=C(O)CSc1c(-c2cccs2)[nH]c2ccccc12,-2,3,0,11,6,6,/,
O=C(Nc1ccc(Cl)c([N+](=O)[O-])c1)ONC1=NCCCCC1,82*,-12,-2,-34,-1,-1,91*,
COc1cccc(-c2cc(=O)[nH][nH]2)c1,-1,10,16,18,-1,15,/,
CCCNC(=O)C1(C)CCN(C(=O)c2ccc3snnc3c2)C1 (stereo unspecified),0,/,/,/,/,/,/,
Clc1ccc2[nH]cc(-c3nnnn3-c3ccccc3)c2c1,76*,-5,13,-8,-8,4,82*,
N#CC1=C(N)NC(SCc2ccc(Cl)cc2)=C(C#N)C12CCCCC2,16,10,-3,35,-1,4,/,
Cc1cc(C(=O)Nc2ccc3c(c2)OCCO3)c(C)o1,1,11,4,28,4,2,/,
O=C(NCc1ccco1)c1ccccc1NS(=O)(=O)c1ccc(Br)s1,71*,-5,3,4,2,1,81*,
O=[N+]([O-])c1ccc(/C=N/NC(=S)Nc2ccc(Cl)cc2Cl)s1,52*,?,-2,-53,-4,2,61*,
CCOC(=O)N1CCN(C(=O)CSCC(=O)Nc2nc(-c3ccc(OC)cc3)cs2)CC1,4,/,-4,/,2,-1,/,
CC(NC(=O)Nc1ccc(Cl)c(Cl)c1)C(c1ccccc1)N1CCOCC1 (stereo unspecified),89*,7,0,13,-4,-2,95*,
C[C@@H](NC(=O)C(=O)c1c[nH]c2ccccc12)c1ccccc1,0,-5,-2,7,-4,/,/,
Clc1ccc(COc2cccc(CNCc3ccncc3)c2)cc1,68*,3,2,25,-4,1,85*,

# Screening data as filed in PubChem BioAssay.
